Shown are actives, neighbours in structure and some others; about 3.5% of the full set was active somewhere.
GPR151 ag – activates the human receptor GPR151. 1% of 650,000 active. activation, % at 11.2 µM. PathHunter beta-arrestin GPR151 cells, luminescence. AID 1508602. Q8TDV0; in the data active means activation above about 4.9%;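 further: 0% = median of compound wells and 100% = cells with positive control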
MITF inh – human MITF inhibition, primary screen; inhibition, % at 2.6 µM; AlphaScreen MITF homodimerization, bead proximity signal; 0.91% of 650,000 active; in the data active means inhibition above about 50%;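 further: 0% = vehicle wells with protein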
Target sequence (O75030 whole entry, looked up): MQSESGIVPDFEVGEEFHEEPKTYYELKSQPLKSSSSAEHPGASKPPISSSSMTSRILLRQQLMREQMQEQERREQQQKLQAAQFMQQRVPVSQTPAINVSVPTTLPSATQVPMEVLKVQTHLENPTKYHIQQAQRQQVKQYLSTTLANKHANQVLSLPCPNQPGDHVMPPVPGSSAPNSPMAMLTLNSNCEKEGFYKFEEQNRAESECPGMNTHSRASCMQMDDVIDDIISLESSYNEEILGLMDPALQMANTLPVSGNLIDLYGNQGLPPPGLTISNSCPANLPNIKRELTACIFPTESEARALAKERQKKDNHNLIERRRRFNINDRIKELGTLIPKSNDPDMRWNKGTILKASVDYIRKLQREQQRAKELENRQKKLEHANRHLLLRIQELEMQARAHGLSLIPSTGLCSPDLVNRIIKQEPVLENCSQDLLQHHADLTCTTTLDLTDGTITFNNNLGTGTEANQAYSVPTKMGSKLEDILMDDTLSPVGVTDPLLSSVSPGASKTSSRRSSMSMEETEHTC
FBW7 activator – human FBW7 E3 ligase activation, primary screen. Q969H0. AlphaScreen FBW7–phospho-cyclin E peptide binding, activator screen. 0.13% of 650,000 active. normalized activity (activation), % at 26.1 µM; in the data active means normalized activity above about 1.9%;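 further: purified mutant Fbw7 with reduced substrate affinity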
TEAD-YAP block – TEAD-YAP interaction inhibition; HEK-TIYL cells, TEAD-Gal4/YAP UAS-luciferase luminescence; inhibition, % at 9.12 µM; 1.4% of 640,000 active; in the data active means inhibition above about 32%;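 further: 0% = median of test compound wells and 100% = reference inhibitor wells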
GPR151 conf act – human GPR151 activation, confirmation screen. shares compounds with GPR151 ag. GPR151 PathHunter beta-arrestin cells, luminescence, 90 min; % of EA-reagent control over plate median. activation, % at 11.2 µM. AID 1508609. 6,700 tested, under 10 active;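 active means mean percent activation across replicates above the confirmation screen cutoff of 4.91%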
GPR119 ag – counter-screen for GPR151 activators: effect on human GPR119 | activation, % at 11.2 µM | 0.3% of 6,700 active | GPR119 PathHunter beta-arrestin cells, luminescence, 90 min; 0 = compound-well median, 100 = enzyme-acceptor control | shares compounds with GPR151 ag | AID 1508611;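 active means mean percent activation in the counterscreen above 29.09%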;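 further: counterscreen on off-target GPR119 to flag nonselective hits from the GPR151 activator screen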
* hit, by the source's call; ! = not active in a repeat.

`O=C(c1ccc(CN2C(=O)CCn3nccc32)cc1)N1CCOCC1` gave GPR151 ag 7.2*, MITF inh 1, FBW7 activator 0, TEAD-YAP block -2, GPR151 conf act 0 and GPR119 ag -9.
For O=C(Nc1ccc(Nc2nccc(-c3ccc4nc(C5CC5)[nH]c(=O)c4c3)n2)cc1)N1CCCC1 the results were GPR151 ag 1, MITF inh 39, FBW7 activator 2 and TEAD-YAP block -16.
For COc1ccccc1C1(NC(=O)CCn2nc(C)cc2C)CCCC1 the results were GPR151 ag 5.0*, MITF inh -11, FBW7 activator 0, TEAD-YAP block 8, GPR151 conf act 1 and GPR119 ag -3.
For CNC(=O)c1ccccc1Nc1cc(NC(=O)C(C)(C)c2ccccc2)ncc1C(F)(F)F the results were GPR151 ag 0, MITF inh 8, FBW7 activator 0 and TEAD-YAP block 4.
For Cc1ccc(S(=O)(=O)N/N=C/c2ccc(Br)cc2)cc1[N+](=O)[O-] the results were GPR151 ag -1, MITF inh 8, FBW7 activator 0 and TEAD-YAP block -4.
COc1ccc(/C=N/NC(=O)c2cccnc2)cc1CN1CCN(c2ccc(F)cc2)CC1 was read as GPR151 ag 0, MITF inh 8, FBW7 activator 0 and TEAD-YAP block 3.
Screening CC(C)=CCN1CCNC(=O)C1CC(=O)NCCN1CCOC1=O (centres undefined) returned GPR151 ag 0, MITF inh -18, FBW7 activator 0 and TEAD-YAP block -9.
For CC(=O)Nc1cnn(-c2ccc(C(=O)NC(c3ccncc3)c3ccccc3C)cc2)c1 (centres undefined) the results were GPR151 ag 5.4*, MITF inh -4, FBW7 activator 0, TEAD-YAP block -7, GPR151 conf act 0 and GPR119 ag 1.
Screening COc1ccc(CC2(CCC(=O)NCC3CCOCC3)CCC(=O)N2)c(F)c1 (centres undefined) returned GPR151 ag 0, MITF inh -40, FBW7 activator 0 and TEAD-YAP block 1.
Screening O=C(NCc1ccco1)C1CC(=O)N(c2ccc(F)cc2)C1 (centres undefined) returned GPR151 ag -1, MITF inh 1, FBW7 activator 0 and TEAD-YAP block 0.
Cc1ccc(C(=O)c2ccccc2)cc1[N+](=O)[O-] was read as GPR151 ag 8.7*, MITF inh 12, FBW7 activator 0, TEAD-YAP block 3, GPR151 conf act -1 and GPR119 ag -1.
Screening O=C(Nc1ccc(-c2nc3ccc(NC(=O)c4ccccc4)cc3[nH]2)cc1)c1ccccc1 returned GPR151 ag 1, MITF inh 6, FBW7 activator 0 and TEAD-YAP block -43.
CCOC(=O)Cn1c(=NC(=O)c2cccc(N3C(=O)CCC3=O)c2)sc2ccccc21 was read as GPR151 ag 1, MITF inh 6, FBW7 activator 0 and TEAD-YAP block 12.
Screening CC(C)c1nnc2n1CCN(C(=O)c1cc(=O)c3ccccc3o1)CC2 returned GPR151 ag 7.3*, MITF inh 3, FBW7 activator 0, TEAD-YAP block -22, GPR151 conf act 1 and GPR119 ag 2.
N#CCSc1nc2ccccc2c(=O)n1Cc1ccc2c(c1)OCO2 was read as GPR151 ag 5.1*, MITF inh 3, FBW7 activator 0, TEAD-YAP block -1, GPR151 conf act 0 and GPR119 ag -1.
CC(C)(C)c1ccc(-c2ccc(OCCN3CCOCC3)nc2)cc1 was read as GPR151 ag 5.8*, MITF inh -2, FBW7 activator -1, TEAD-YAP block 58*, GPR151 conf act -1 and GPR119 ag 4.
Cc1cccc(CN2CCC(N3CCC[C@H]3CO)CCC2=O)c1 (some centres undefined) was read as GPR151 ag 11*, MITF inh -2, FBW7 activator 0, TEAD-YAP block 5, GPR151 conf act 0 and GPR119 ag -7.
Oc1ccc(-c2nc(-c3ccc(-c4ccccc4)cc3)c(-c3ccc(-c4ccccc4)cc3)[nH]2)cc1 was read as GPR151 ag -1, MITF inh 11, FBW7 activator 0 and TEAD-YAP block 9.
O=C(Nc1cccnc1Cl)c1cnn2c(C(F)(F)F)cc(-c3cccs3)nc12 was read as GPR151 ag -1, MITF inh 3, FBW7 activator 0 and TEAD-YAP block 0.
For CCOc1ccc(NC(=O)CC2(c3ccc(OC)cc3)C(=O)c3ccccc3C2=O)cc1 the results were GPR151 ag 5.4*, MITF inh 13, FBW7 activator 1, TEAD-YAP block 12, GPR151 conf act 2 and GPR119 ag 5.
`CCCCSc1nnc2c(n1)OC(C)(C)Nc1ccccc1-2` gave GPR151 ag 5.1*, MITF inh 9, FBW7 activator 0, TEAD-YAP block 4, GPR151 conf act 0 and GPR119 ag 3.
NC(=O)c1ccccc1NC(=O)CCN1C(=O)c2cccc([N+](=O)[O-])c2C1=O was read as GPR151 ag 5.4*, MITF inh 9, FBW7 activator 1, TEAD-YAP block -1, GPR151 conf act -1 and GPR119 ag 8.
Screening CN(c1cccc(NS(=O)(=O)c2ccc3ccccc3c2)c1)S(C)(=O)=O returned GPR151 ag 0, MITF inh 0, FBW7 activator 0 and TEAD-YAP block 5.
Cc1ccc(SC2CC(=O)N(c3ccccc3)C2=O)cc1 (centres undefined) was read as GPR151 ag 5.0*, MITF inh 5, FBW7 activator 0, TEAD-YAP block 1, GPR151 conf act -1 and GPR119 ag -12.
For O=C(Cc1c(O)c2ccccc2[nH]c1=O)NCCO the results were GPR151 ag 1, MITF inh -2, FBW7 activator 0 and TEAD-YAP block 3.
For O=C(Nc1nc(-c2cc3ccccc3o2)cs1)c1cc2ccccc2oc1=O the results were GPR151 ag 21*, MITF inh 7, FBW7 activator 0, TEAD-YAP block 0, GPR151 conf act -1 and GPR119 ag 8.
`O=C(Nc1ccc(-c2cn3c4c(nnc3n2)CCCC4)cc1)c1cccnc1` gave GPR151 ag 0, MITF inh -9, FBW7 activator 0 and TEAD-YAP block -2.
Screening CCOC(=O)C(CC)/C(C)=N\NC(=O)c1ccccc1[N+](=O)[O-] (centres undefined) returned GPR151 ag 0, MITF inh 9, FBW7 activator 1 and TEAD-YAP block 2.
Screening CCOC(=O)c1sc2nc(SCC(=O)NCc3ccccc3Cl)n(Cc3ccc(OC)cc3)c(=O)c2c1C returned GPR151 ag 1, MITF inh -5, FBW7 activator 0 and TEAD-YAP block -6.
Cc1ccccc1Oc1nc2ccccn2c(=O)c1/C=C(\C#N)C(=O)N1CCOCC1 was read as GPR151 ag 1, MITF inh -2, FBW7 activator 0 and TEAD-YAP block 24.

Screens (PubChem)
